Data reported in PubChem BioAssay (NCI).
Values joined by “and” are separate entries in the source; they are usually repeats but may differ in a detail not shown here. Identical values can stand only once. About 83,000 compounds went through this panel and 20% of them were active in at least one assay; those are over-represented in the sample as a whole.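 How to read the values: 0–100, growth inhibition (40 = 60% inhibited); 0, no net growth; -100 to 0, cell death (-40 = 40% of starting cells died; -100 = all dead).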 Active and inactive are the calls of the source. The calls were made as follows: active = growth percent below 10; inactive = the rest.

test system: MDA-MB-468 breast; assay: NCI-60 one-dose screen, 48 h (100 = growth as untreated, 0 = no growth, -100 = all killed); details: 10 µM unless noted

Row | Structure (SMILES) | growth
1 | Nc1ccc(S(=O)(=O)c2ccc(N)cc2)cc1 | 97.5% (inactive) and 101% (inactive)
2 | CCOc1ccc(-c2nc3ccc(-c4nc5ccc(N6CCN(C)CC6)cc5[nH]4)cc3[nH]2)cc1OCC | -44.5% (active)
3 | COc1cc(NCc2cn(-c3ccc(C(=O)O)cc3)nc2-c2ccc(C(=O)O)cc2)cc(OC)c1OC | 102% (inactive)
4 | CC(C)c1ccc(Nc2n[nH]c(=S)s2)cc1 | 107% (inactive)
5 | CC1CCN(CCCCCOc2ccc3oc4ccc(Cl)cc4c(=O)c3c2)CC1 | 54.5% (inactive)
6 | Nc1ccc(S(=O)(=O)Nc2ccnn2-c2ccccc2)cc1 | 107% (inactive)
7 | O=S(=O)(c1ccccc1)n1cc2c(c1-c1ccccc1)CCc1sc(Nc3ccccc3)nc1-2 | 73.3% (inactive)
8 | CC(=O)c1ccc(-n2c(-c3cc(-c4ccsc4)n[nH]3)n[nH]c2=S)cc1 | 97.3% (inactive)
9 | COc1cc(NS(C)(=O)=O)ccc1Cc1c2ccccc2nc2ccccc12 | -14.1% (active)
10 | O=C(CCCCC[P+](c1ccccc1)(c1ccccc1)c1ccccc1)NC(COC(=O)C(Cl)Cl)(COC(=O)C(Cl)Cl)COC(=O)C(Cl)Cl | 84.4% (inactive)
11 | CC(=O)Nc1ccc(S(=O)(=O)N/N=C\c2ccc(Cl)c(Cl)c2)cc1 | 100% (inactive)
12 | Nn1c(=O)n(-c2cccc(C(F)(F)F)c2)c(=O)c2cc(-c3ccc(F)cc3F)ccc21 | -5.36% (active)
13 | CC(=O)CCC(=O)OCc1cc(=O)c(O)co1 | 101% (inactive)
14 | O=[N+]([O-])c1ccc(NS(=O)(=O)c2cc(Cl)ccc2Cl)c2ccccc12 | 23.6% (inactive)
15 | c1ccc(COCC[P+](c2ccccc2)(c2ccccc2)c2ccccc2)cc1 | -10.4% (active)
